# Reference: PubChem BioAssay
# For some of these results: Potency and affinity values are given separately. The source made the active and inactive calls.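 Rule for the calls, unless noted: active = dose-response curve with midpoint inside the tested range, moderate steepness, significant amplitude and little compound fluorescence or bead-attachment interference; inactive = the rest.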
# What was measured:
# [1] = biological target: Cell division control protein 42 homolog (Homo sapiens) (UniProt P60953); assay: inhibition of fluorescent GTP binding to wildtype Cdc42 – biochemical, multiplex bead flow cytometry, Bodipy-FL-GTP, dose response (AID 1334;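 active = fitted half-maximal concentration within the tested range, moderate curve steepness, significant signal drop, and little compound fluorescence or bead-linkage interference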); details: bead-based flow cytometry, Bodipy-FL-GTP binding to GST-Cdc42; at 100 µM (top of the series) unless noted
# Sequence of Cell division control protein 42 homolog (Homo sapiens) (P60953 whole entry, looked up): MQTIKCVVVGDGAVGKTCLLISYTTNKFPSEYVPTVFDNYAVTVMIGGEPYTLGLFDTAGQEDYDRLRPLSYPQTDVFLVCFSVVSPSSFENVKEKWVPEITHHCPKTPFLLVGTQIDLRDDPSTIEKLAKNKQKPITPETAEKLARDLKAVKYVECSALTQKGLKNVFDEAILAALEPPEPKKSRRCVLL
# [2] = biological target: GTPase HRas (Homo sapiens) (UniProt P01112); assay: Ras wt fluorescent GTP loading blockade – biochemical, wildtype, multiplex bead flow cytometry, dose response (AID 1335;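 active = fitted half-maximal concentration within 10 nM to 100 µM, steepness 0.5 to 2, significant signal drop, low assay interference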); details: bead-based flow cytometry, Bodipy-GTP binding to GST-Ras; at 100 µM (top of the series) unless noted
# Sequence of GTPase HRas (Homo sapiens) (P01112 whole entry, looked up): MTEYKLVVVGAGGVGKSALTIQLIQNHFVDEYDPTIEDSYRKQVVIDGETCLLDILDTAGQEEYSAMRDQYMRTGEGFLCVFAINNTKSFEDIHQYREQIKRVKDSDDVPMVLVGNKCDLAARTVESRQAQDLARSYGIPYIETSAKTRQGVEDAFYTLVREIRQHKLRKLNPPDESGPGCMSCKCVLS
# [3] = system: Ras-related protein Rab-7a (dog), GTP binding; assay: blockers of fluorescent GTP binding to Rab7 – biochemical, wildtype, multiplex bead flow cytometry, dose response (AID 1336; call rule not given here)
# [4] = biological target: Ras-related C3 botulinum toxin substrate 1 (Homo sapiens) (UniProt P63000); assay: inhibition of wildtype Rac1 nucleotide loading – biochemical, multiplex bead flow cytometry, dose response (AID 1340;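 active = dose curve with midpoint inside tested range, moderate steepness, plateau gap beyond fit error, low compound glow and bead-link interference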); details: GST-Rac1 beads, Bodipy-FL-GTP binding; at 100 µM (top of the series) unless noted
# [5] = biological target: GTPase HRas (Homo sapiens) (UniProt P01112); assay: blockade of GTP loading onto mutant Ras – biochemical, activated mutant, multiplex bead flow cytometry, dose response (AID 1341);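 note: GST-tagged constitutively activated Ras mutant immobilized on beads and multiplexed with other GTPases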
# [6] = biological target: Cell division control protein 42 homolog (Homo sapiens) (UniProt P60953); assay: inhibition of fluorescent GTP binding to constitutively active Cdc42 – biochemical, multiplex bead flow cytometry, Bodipy-FL-GTP, dose response (AID 1333;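 active = fitted half-maximal concentration within the tested dose range, moderate curve steepness, a statistically real signal drop, and little compound fluorescence or tag-binding interference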)
# [7] = hit retest on RPL19A-GFP reporter strain – cell-based, S. cerevisiae, flow cytometry, cherry picks, mother/daughter gates, confirmation (AID 2270;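 active = GFP response below 50% of the DMSO control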); details: 3 h, at 10 µM, stronger effect = lower value, 100 = same GFP as DMSO wells
# [8] = yeast TOR pathway reporter LAP4-GFP change – cell-based, cherry picks, flow cytometry, mother/daughter gates, confirmation (AID 2271;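 active = GFP response above 150% of the DMSO control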;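 note: ratio of sample to DMSO plate mean so 100% equals DMSO level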); details: S. cerevisiae LAP4-GFP strain, 3 h, at 10 µM, stronger effect = higher value, 100 means same as DMSO control
# [9] = TOR pathway reporter MEP2-GFP, retest of hits – S. cerevisiae, flow cytometry GFP, cherry picks, confirmation (AID 2272;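 active = GFP response above 150% of the DMSO control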;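 note: ratio of well signal to plate DMSO mean so 100% equals DMSO level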); details: S. cerevisiae MEP2-GFP strain, 3 h, at 10 µM, stronger effect = higher value
# [10] = yeast AGP1-GFP fluorescence change, single-dose – cell-based, flow cytometry, S. cerevisiae, cherry picks, confirmation (AID 2273;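 active = GFP response above 150% of the DMSO level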;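 note: median GFP channel fluorescence over the whole cell population gate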); details: S. cerevisiae AGP1-GFP strain, 3 h, at 10 µM
# [11] = TOR pathway CIT2 reporter hit retest – S. cerevisiae, GFP fusion, cherry picks, mother/daughter gates, confirmation (AID 2274;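 active = GFP response above 150% of the DMSO level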); details: S. cerevisiae CIT2-GFP strain, flow cytometry, 3 h, at 10 µM, stronger effect = higher value
# [12] = measured here: daughter cell gate
# [13] = measured here: mother cell gate
smiles,measurement,setting,value
O=C(O)c1cc(Sc2ccc(Cl)cc2)nc2ccccc12,"fluorescence, percent of control (lower = inhibition)",[1],55.8%
same,"GTP binding, percent of control",[2],81.1%
same,outcome,[3],inactive
same,"GTP binding signal, raw median fluorescence (lower = inhibition) (MCF (arbitrary fluorescence units))",[4],29
same,outcome,[5],inactive
CCN1C(c2ccccc2)=C(c2ccccc2)S/C1=C/C=C1\SC(=S)N(C)C1=O,outcome,[6],inactive
same,"fluorescence, percent of control (lower = inhibition)",[1],41.8%
same,outcome,[3],inactive
same,"GTP binding signal, raw median fluorescence (lower = inhibition) (MCF (arbitrary fluorescence units))",[4],167
same,outcome,[5],inactive
COc1ccc(C(=O)/C=C/Nc2ccc(S(=O)(=O)Nc3nc(C)cc(C)n3)cc2)cc1OC,outcome,[6],inactive
same,"fluorescence, percent of control (lower = inhibition)",[1],39.1%
same,"GTP binding, percent of control",[2],80%
same,outcome,[3],inactive
same,outcome,[5],inactive
O=C(C#Cc1ccc(F)cc1)c1ccc([N+](=O)[O-])cc1,"fluorescence, percent of control (lower = inhibition)",[1],39.2%
same,"GTP binding, percent of control",[2],142%
same,outcome,[3],inactive
same,"GTP binding signal, raw median fluorescence (lower = inhibition) (MCF (arbitrary fluorescence units))",[4],48.4
same,outcome,[5],inactive
O=C1/C(=C\c2cccnc2)Sc2ccccc21,outcome,[6],inactive
same,"fluorescence, percent of control (lower = inhibition)",[1],29.1%
same,"GTP binding, percent of control",[2],62.4%
same,outcome,[3],inactive
same,outcome,[5],inactive
Cc1cc(C(=O)Oc2ccccc2C(=O)O)c(C)o1,outcome,[6],inactive
same,"fluorescence, percent of control (lower = inhibition)",[1],61.1%
same,outcome,[5],inactive
CCn1cc(C=C2C(=O)c3ccccc3C2=O)c2ccccc21,outcome,[6],inactive
same,"fluorescence, percent of control (lower = inhibition)",[1],40.2%
same,outcome,[3],inactive
same,"GTP binding signal, raw median fluorescence (lower = inhibition) (MCF (arbitrary fluorescence units))",[4],161
same,outcome,[5],inactive
CCOC(=O)Cn1nnnc1C(C(C)C)N(Cc1cccs1)Cc1cc2cc(C)ccc2[nH]c1=O (configuration not stated),outcome,[6],inactive
same,"GTP binding, percent of control",[2],181%
same,outcome,[3],inactive
same,"GTP binding signal, raw median fluorescence (lower = inhibition) (MCF (arbitrary fluorescence units))",[4],181
same,outcome,[5],inactive
O=C(C#CC1CCCCC1)c1ccc([N+](=O)[O-])cc1,"fluorescence, percent of control (lower = inhibition)",[1],33%
same,"GTP binding, percent of control",[2],177%
same,outcome,[3],inactive
same,"GTP binding signal, raw median fluorescence (lower = inhibition) (MCF (arbitrary fluorescence units))",[4],45.6
same,outcome,[5],inactive
CCOC(=O)CN(C(=O)CSc1nnc2c(n1)[nH]c1ccc(OC)cc12)c1ccc(F)cc1,outcome,[6],inactive
same,"fluorescence, percent of control (lower = inhibition)",[1],47.9%
same,"GTP binding, percent of control",[2],58.9%
same,outcome,[3],inactive
same,outcome,[5],inactive
O=C(O)CCN1C(=O)/C(=C/c2ccc(-c3nc4ccccc4s3)o2)SC1=S,outcome,[6],inactive
same,"fluorescence, percent of control (lower = inhibition)",[1],32.8%
same,"GTP binding, percent of control",[2],53.9%
same,outcome,[3],inactive
same,outcome,[5],inactive
CN1C(=O)N(C)c2ccc(C=O)c3cccc1c23,outcome,[6],inactive
same,"fluorescence, percent of control (lower = inhibition)",[1],36.5%
same,"GTP binding, percent of control",[2],82.8%
same,outcome,[3],inactive
same,outcome,[5],inactive
O=C(O)c1ccc(COc2ccccc2Cl)o1,outcome,[6],inactive
same,"fluorescence, percent of control (lower = inhibition)",[1],73.5%
same,"GTP binding, percent of control",[2],96.7%
same,outcome,[3],inactive
same,outcome,[5],inactive
CCOC(=O)c1nc(Nc2ccc(C(C)=O)cc2)c2ccccc2n1,outcome,[6],inactive
same,"fluorescence, percent of control (lower = inhibition)",[1],36%
same,"GTP binding, percent of control",[2],80.4%
same,outcome,[3],inactive
same,outcome,[5],inactive
NC(N)=NS(=O)(=O)c1ccc(NC(=S)NC(=O)c2ccc3c(c2)OCO3)cc1,outcome,[6],inactive
same,"fluorescence, percent of control (lower = inhibition)",[1],44.3%
same,"GTP binding, percent of control",[2],97.7%
same,outcome,[3],inactive
same,outcome,[5],inactive
COc1cccc(-n2nnnc2S(C)(=O)=O)c1,"fluorescence, percent of control (lower = inhibition)",[1],34%
same,"GTP binding, percent of control",[2],59.3%
same,outcome,[3],inactive
same,"GTP binding signal, raw median fluorescence (lower = inhibition) (MCF (arbitrary fluorescence units))",[4],157
same,outcome,[5],inactive
O=C(NNC(=S)NCc1ccc(Cl)cc1)c1ccc(Br)o1,outcome,[6],inactive
same,"fluorescence, percent of control (lower = inhibition)",[1],28.8%
same,"GTP binding, percent of control",[2],74.4%
same,outcome,[3],inactive
same,outcome,[5],inactive
O=C(Nc1nc(-c2ccc(S(=O)(=O)N3CCCC3)cc2)cs1)c1ccco1,outcome,[6],inactive
same,"fluorescence, percent of control (lower = inhibition)",[1],49.8%
same,"GTP binding, percent of control",[2],118%
same,outcome,[3],inactive
same,outcome,[5],inactive
CC(C)Oc1ccc(/C=N/NC(=O)c2ccc(N(Cc3ccccc3)S(C)(=O)=O)cc2)cc1,outcome,[6],inactive
same,"fluorescence, percent of control (lower = inhibition)",[1],43.8%
same,"GTP binding, percent of control",[2],57.5%
same,outcome,[3],inactive
same,outcome,[5],inactive
O=C(NC1CCCCC1)c1cc([N+](=O)[O-])[nH]n1,outcome,[6],inactive
same,"fluorescence, percent of control (lower = inhibition)",[1],37.3%
same,"GTP binding, percent of control",[2],80.1%
same,outcome,[3],inactive
same,outcome,[5],inactive
Cc1ccc(-n2c(=O)cc(N3CCc4ccccc4C3)[nH]c2=O)cc1,outcome,[6],inactive
same,"fluorescence, percent of control (lower = inhibition)",[1],58.7%
same,outcome,[3],inactive
same,"GTP binding signal, raw median fluorescence (lower = inhibition) (MCF (arbitrary fluorescence units))",[4],251
same,outcome,[5],inactive
COCCn1c(=S)[nH]c2cc(C(=O)N3CCc4ccccc4C3)ccc2c1=O,outcome,[6],inactive
same,"fluorescence, percent of control (lower = inhibition)",[1],35.6%
same,"GTP binding, percent of control",[2],83.9%
same,outcome,[3],inactive
same,outcome,[5],inactive
Cc1sc2nc3ccc(NCc4ccco4)nn3c(=O)c2c1C,outcome,[6],inactive
same,"GTP binding, percent of control",[2],57.4%
same,outcome,[3],inactive
same,outcome,[5],inactive
O=C(NCc1ccc2c(c1)OCO2)c1ccc(CSCc2cccc(Cl)c2)o1,"fluorescence, percent of control (lower = inhibition)",[1],31%
same,"GTP binding, percent of control",[2],76.4%
same,outcome,[3],inactive
same,"GTP binding signal, raw median fluorescence (lower = inhibition) (MCF (arbitrary fluorescence units))",[4],266
same,outcome,[5],inactive
COc1cc(SC#N)ccc1N=Cc1c(C)[nH]n(-c2ccc(C)c(C)c2)c1=O,outcome,[6],inactive
same,"fluorescence, percent of control (lower = inhibition)",[1],44.7%
same,"GTP binding, percent of control",[2],83%
same,outcome,[3],inactive
same,outcome,[5],inactive
Cc1cccc(-n2nc(CC#N)c(C#N)c2N)c1,outcome,[6],inactive
same,"fluorescence, percent of control (lower = inhibition)",[1],33.5%
same,"GTP binding, percent of control",[2],74.8%
same,outcome,[3],inactive
same,outcome,[5],inactive
COc1ccc(Cl)cc1NCc1sc(C(=O)O)cc1C,outcome,[6],inactive
same,"fluorescence, percent of control (lower = inhibition)",[1],62.5%
same,"GTP binding, percent of control",[2],84.3%
same,outcome,[3],inactive
same,outcome,[5],inactive
NC(=S)N=Nc1c(O)[nH]c2ccc(F)cc12,outcome,[6],inactive
same,"fluorescence, percent of control (lower = inhibition)",[1],30.2%
same,"GTP binding, percent of control",[2],64.9%
same,outcome,[3],inactive
same,outcome,[5],inactive
CCS(=O)(=O)N1N=C(c2cccc(NS(C)(=O)=O)c2)CC1c1ccc(C)cc1 (configuration not stated),outcome,[6],inactive
same,outcome,[3],inactive
same,"GTP binding signal, raw median fluorescence (lower = inhibition) (MCF (arbitrary fluorescence units))",[4],230
same,outcome,[5],inactive
same,GFP response vs DMSO,[7],100% (inactive)
same,GFP response vs DMSO,[7]; [12],99.1%
same,GFP response vs DMSO,[7]; [13],101%
same,GFP response relative to DMSO,[8],101% (inactive)
same,GFP response relative to DMSO,[8]; measured here: daughter cell gate response,97.5%
same,GFP response relative to DMSO,[8]; measured here: mother cell gate response,100%
same,GFP response vs DMSO,[9],116% (inactive)
same,"GFP response, % of DMSO",[10],104% (inactive)
same,"GFP response, % of DMSO",[11],108% (inactive)
same,"GFP response, % of DMSO",[11]; [12],105%
same,"GFP response, % of DMSO",[11]; [13],108%
Cc1cc(C(=O)O)sc1CNCc1ccccc1Cl,outcome,[6],inactive
same,"fluorescence, percent of control (lower = inhibition)",[1],60.4%
same,"GTP binding signal, raw median fluorescence (lower = inhibition) (MCF (arbitrary fluorescence units))",[4],33.9
CCOC(=O)c1c(NC(=O)C(=O)N/N=C/c2ccc(O)c(OC)c2)sc2c1CCCCC2,outcome,[6],inactive
same,"GTP binding, percent of control",[2],64.6%
same,outcome,[3],inactive
same,"GTP binding signal, raw median fluorescence (lower = inhibition) (MCF (arbitrary fluorescence units))",[4],184
same,outcome,[5],inactive
O=C(O)c1cn(CCOc2ccccc2)c2ccccc12,outcome,[6],inactive
same,"fluorescence, percent of control (lower = inhibition)",[1],76.5%
same,"GTP binding, percent of control",[2],92.7%
same,outcome,[3],inactive
same,outcome,[5],inactive
O=C(O)c1ccccc1Oc1ccccc1,outcome,[6],inactive
same,"fluorescence, percent of control (lower = inhibition)",[1],83.7%
same,"GTP binding, percent of control",[2],100%
same,"GTP binding signal, raw median fluorescence (lower = inhibition) (MCF (arbitrary fluorescence units))",[4],65
same,outcome,[5],inactive
O=C(O)c1ccccc1Sc1ncnc2sc3c(c12)CCC3,"GTP binding, percent of control",[2],118%
same,outcome,[5],inactive
